Source: PubChem BioAssay (NCI)
This is part of a sample that, as a whole, favours compounds with a hit. Of some 83,000 tested, about 20% had one in any assay.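 In brief: 96-well plates, 48 h treatment, single concentration, percent growth endpoint.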 Unmarked numbers belong to inactive results. Activity calls are given as the source filed them. Rule for the calls: active = growth percent below 10; inactive = the rest.

Columns and labels:
Assay in all cases: NCI-60 one-dose screen, 48 h (100 = growth as untreated, 0 = no growth, -100 = all killed)
NCI-H522 lung = settings: 10 µM unless noted
COLO 205 colon = settings: 10 µM
MALME-3M melanoma = settings: 10 µM unless noted
SF-295 CNS = settings: 10 µM unless noted
SNB-19 CNS = settings: 10 µM unless noted
LOX IMVI melanoma = settings: 10 µM unless noted
SK-MEL-28 melanoma = settings: 10 µM unless noted
EKVX NSCLC = settings: 10 µM unless noted
SN12C renal = settings: 10 µM unless noted
TK-10 renal = settings: 10 µM unless noted
CCRF-CEM leukemia = settings: 10 µM unless noted
SR leukemia = settings: 10 µM
BT-549 breast = settings: 10 µM
HCC-2998 colon = settings: 10 µM unless noted
CAKI-1 renal = settings: 10 µM unless noted
OVCAR-4 ovarian = settings: 10 µM unless noted
IGROV1 ovarian = settings: 10 µM
RPMI-8226 leukemia = settings: 10 µM unless noted
HOP-92 NSCLC = settings: 10 µM unless noted

Row | SMILES | growth (NCI-H522 lung) | growth (COLO 205 colon) | growth (MALME-3M melanoma) | growth (SF-295 CNS) | growth (SNB-19 CNS) | growth (LOX IMVI melanoma) | growth (SK-MEL-28 melanoma) | growth (EKVX NSCLC) | growth (SN12C renal) | growth (TK-10 renal) | growth (CCRF-CEM leukemia) | growth (SR leukemia) | growth (BT-549 breast) | growth (HCC-2998 colon) | growth (CAKI-1 renal) | growth (OVCAR-4 ovarian) | growth (IGROV1 ovarian) | growth (RPMI-8226 leukemia) | growth (HOP-92 NSCLC)
1 | Nc1cccc(CC(=O)Nc2ccc(S(=O)(=O)F)cc2)c1 | 84.8% | 95.8% | 90% | 101% | 105% | 98% | 87.5% | 104% | 100% | 107% | 2.63% (active) | 96.7% | 97% | 43.9% |  |  |  |  | 
2 | COc1ccc(C2=NN(c3ccccc3)C(c3sc(N(CCCl)CCCl)nc3Cl)C2)cc1 (stereo not drawn) | 71% | 92.1% | 99.3% | 93.2% | 93.5% |  | 97.9% | 86% | 90.5% | 117% | 86.1% | 86.1% | 108% | 107% | 69.4% | 91.9% | 121% |  | 
3 | CCOC(=O)c1cnc(SCc2ccc(Cl)c(Cl)c2)nc1N1CC1 | 36.7% | 67.8% | 68.6% | 39.1% | 62.9% |  | 88.5% | 69.7% | 58.4% | 71.9% |  | 24.1% | 52.6% | 51.9% | 31.1% | 53.6% | 33.7% | 59.7% | 
4 | C[C@]12CC[C@H]3[C@@H](C[C@@H]4N=C(c5ccc(O)cc5)S[C@@]45C[C@H](O)CC[C@]35C)[C@@H]1CC[C@@H]2O | 41.2% | 77.7% | 72.4% | -36.2% (active) | 71% | 25.4% | 53.3% | 63.6% | 96.7% | 89.3% | 13.1% | 5.95% (active) | 59.3% | 95.3% | 61.3% | 81.8% | 80.7% |  | 
5 | Fc1ccc(C2=NN(c3ccccc3)C(c3sc(N(CCCl)CCCl)nc3Cl)C2)cc1 (stereo not drawn) | 64.2% | 88.6% | 102% | 85.5% | 95.6% | 83.2% |  | 84% |  | 117% |  | 83% | 99.5% | 103% | 62.2% | 78.8% |  |  | 
6 | O=C(NCCNC(=O)c1ccc([As](O)O)cc1)c1ccc([As](O)O)cc1 | 103% | 100% | 108% | 107% | 106% | 90.3% | 111% | 103% | 113% | 111% | 105% | 101% | 111% | 100% | 98.3% | 105% | 110% | 114% | 
7 | CC(=O)N1N=C(c2ccccc2)CC1c1sc(N(CCCl)CCCl)nc1Cl (stereo not drawn) | 72.2% | 99.5% | 109% | 92.5% | 86.1% |  | 108% | 90.9% | 86.6% | 108% | 93.5% | 86.4% | 92.8% | 96.4% | 80.2% | 101% | 101% |  | 
8 | CC(C)N=C(NC(C)C)N1CC1 | 98.2% | 113% | 124% | 102% | 115% | 116% | 106% | 102% | 111% | 122% | 116% | 122% | 114% | 103% | 99.3% |  | 123% |  | 
9 | CN=C(NN)NN | 107% | 129% | 103% | 102% | 121% | 98.1% | 118% | 97% | 113% | 125% | 87.2% |  | 106% | 103% | 88.9% | 117% | 112% | 91.6% | 
10 | S=P(N1CCCCCC1)(N1CC1)N1CC1 | 102% | 93.9% | 90.3% | 117% | 101% | 103% | 116% | 119% | 96.2% | 98.5% | 94.4% | 82.6% | 102% | 93.8% | 96.3% | 117% | 90.1% |  | 
11 | O=c1cc[nH]c(=O)o1 |  | 104% | 95.2% | 101% | 108% | 97.9% | 111% |  | 105% | 84.1% |  | 94.7% | 102% | 116% | 102% | 104% | 104% | 93.1% | 118%
12 | CC(=O)Oc1ccc(Cl)cc1 |  | 107% | 96.7% | 112% | 91.2% | 90.5% | 89.5% | 101% | 94.6% | 97% |  |  |  | 96.1% | 90.5% | 97.3% | 114% |  | 91.1%
13 | COc1cc(C2=NN(c3ccccc3)C(c3sc(N(CCCl)CCCl)nc3Cl)C2)cc(OC)c1OC (stereo not drawn) | 69.1% | 90.6% | 121% | 89.4% | 86.4% | 92.7% | 99.1% | 78.9% | 79.9% | 102% | 87.9% | 84.2% | 95.4% | 99.9% | 64% | 87.5% | 106% |  | 
14 | CO[C@@H](c1ccccc1Cl)[C@H](C)OC(N)=O | 94.2% | 101% | 93.5% | 95.8% | 96.7% | 98.1% |  | 100% | 106% | 97.6% | 82.6% | 111% | 97.2% | 91.5% | 92.1% | 112% | 102% |  | 
15 | NC(=O)SCC(=O)Nc1ccc([As](=O)(O)O)cc1 | -9.01% (active) | 75.6% | 122% | 111% | 92.8% |  | 101% | 111% | 89.8% | 105% |  | 100% | 92% | 82% | 109% | 99.8% |  | 84% | 
16 | CCC(C)/C=C(C)/C=C/C(=O)c1c(O)c(-c2ccc(O)cc2)c[nH]c1=O (stereo not drawn) | 34.1% | 105% | 75% | 57.5% | 59% | 40.2% |  | 58% |  | 27.3% |  |  | 38.3% | 47.5% | -16.5% (active) |  |  | 41.6% | 
17 | C1CN1c1nc(N2CC2)nc(N2CC2)n1 | -12.1% (active) | 61.4% | 49.7% | 14.2% | 35.9% | 17% |  | 86.3% |  | 78.3% | 15.6% | 6.79% (active) | 46.1% | 49.7% | 6.72% (active) | 44.6% | -3.62% (active) | 29.3% | 
18 | CNC(=O)Oc1cccc(N(C)C)c1 | 89.1% | 108% | 101% | 99.8% | 102% | 96.9% |  |  | 94.6% | 108% |  | 103% | 94.1% | 111% | 91.6% | 106% | 108% |  | 
19 | Cc1cc([N+](=O)[O-])c(Cl)cc1NS(=O)(=O)c1ccccc1 |  | 91.9% | 37.9% | 65.7% | 79.1% | 81.2% | 76% |  | 78.1% | 110% |  | 64.3% | 62.5% | 80.6% | 63.7% | 71.4% | 85% | 37.3% | -3.58% (active)
20 | CNC(C)Cc1ccccc1 (stereo not drawn) (tested in a mixture with another compound) | 82.4% | 102% | 103% | 97.7% | 105% | 98.7% | 105% |  | 104% | 92.8% | 105% | 108% | 109% | 101% | 102% | 104% | 101% | 90.4% | 
